From ChEMBL document CHEMBL3433997, “St. Jude Leishmania screening dataset” (2016)

Tests used:
Format in all cases: functional
[1] = target: Solute carrier family 2, facilitated glucose transporter member 1 (Homo sapiens) (UniProt P11166); assay: ST_JUDE_LEISH: Cytotoxicity at 2uM final concentration against transgenic Leishmania Mexicana promastigotes LmGLUT1 that are glucose transport deficient and complemented with the human glucose transporter GLUT1. Activity is measured by DNA content using SYBR green in vitro
Solute carrier family 2, facilitated glucose transporter member 1 (Homo sapiens), sequence (P11166 whole entry): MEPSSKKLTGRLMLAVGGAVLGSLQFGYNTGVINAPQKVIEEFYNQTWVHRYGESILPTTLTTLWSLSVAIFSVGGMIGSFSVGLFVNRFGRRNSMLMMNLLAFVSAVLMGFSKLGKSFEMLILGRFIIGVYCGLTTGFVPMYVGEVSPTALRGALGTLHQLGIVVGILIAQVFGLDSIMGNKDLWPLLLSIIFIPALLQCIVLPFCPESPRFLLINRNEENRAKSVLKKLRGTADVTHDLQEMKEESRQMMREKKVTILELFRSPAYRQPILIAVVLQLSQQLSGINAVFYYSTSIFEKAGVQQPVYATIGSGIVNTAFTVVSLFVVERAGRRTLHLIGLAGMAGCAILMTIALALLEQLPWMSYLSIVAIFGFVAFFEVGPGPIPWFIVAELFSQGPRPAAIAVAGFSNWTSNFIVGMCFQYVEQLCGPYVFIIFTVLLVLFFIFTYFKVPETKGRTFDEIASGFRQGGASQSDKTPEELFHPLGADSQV

[2] = target: Hexose transporter 1 (Plasmodium falciparum) (UniProt O97467); assay: ST_JUDE_LEISH: Cytotoxicity at 2uM final concentration against transgenic Leishmania Mexicana promastigotes LmPfHT that are glucose transport deficient and complemented with the Plasmodium falciparum hexose transporter. Activity is measured by DNA content using SYBR green in vitro
[3] = target: Glucose transporter (Leishmania mexicana) (UniProt O61059); assay: ST_JUDE_LEISH: Cytotoxicity at 2uM final concentration against transgenic Leishmania Mexicana promastigotes LmGT2 that are glucose transport deficient and complemented with the L. Mexicana glucose transporter 2. Activity is measured by DNA content using SYBR green in vitro

| SMILES | inhibition [1] [%] | inhibition [2] [%] | inhibition [3] [%] |
| --- | --- | --- | --- |
| O=C(Nc1ccccc1)N(Cc1cccc(-c2cccc(CNCCc3ccccc3)c2)c1)C1CCN(Cc2ccccc2)CC1 | 7.12 | 2.49 | 4.94 |
| N=C(NCCCCCCCCNC(=N)Nc1ccc(Cl)cc1)Nc1ccc(Cl)cc1 | 5.92 | 0.99 | 8.78 |
| COc1cc2nc(Nc3ccc4c(cnn4Cc4ccccc4)c3)nc(Nc3ccc4c(cnn4Cc4ccccc4)c3)c2cc1OC | 2.6 | 2.44 | 0.51 |
| CCc1cn(C)c2c(N3CCCC3=O)cc(C(=O)N[C@@H](Cc3ccccc3)[C@H](O)CNC(C)(C)c3cccc(C(F)(F)F)c3)cc12 | 4.78 | 3.46 | -1.12 |
| COc1ccc(-c2csc3ncnc(Cl)c23)cc1OC | 3.91 | 3.53 | -0.23 |
| Cc1c(CNCCCNc2cc(=O)c3ccccc3[nH]2)sc(/C=N/O)c1Br | 5.48 | 3.79 | 5.31 |
| CCCCCCCc1c2c(C)c(C(=O)OCC)nc-2cc2n1CC(C)=C2C | 3.56 | 2.2 | 3.09 |
| CC(C)CNCc1cccc(-c2cccc(CN(CCCN3CCN(C)CC3)C(=O)Nc3ccccc3)c2)c1 | 0.02 | -1.73 | 0.33 |
| O=C(CCCc1ccccc1)Nc1cccc(N2CCC(N3CCN(c4ccccc4O)CC3)CC2)c1 | 11.8 | 7.32 | 7.72 |
| CN(CCCCNC(=O)c1cc2ccccc2[nH]1)C1CC2(CCN(C(=O)OC(C)(C)C)CC2)c2ccccc21 (stereo not drawn) | -1.12 | -1.35 | -1.2 |
| O=C(c1cncc(-c2ccccc2)c1)N(Cc1cncn1Cc1ccccc1F)CC1CC1 | 0.88 | 0.96 | -0.58 |
| COc1ccc(Nc2ncc3c(-c4cccc(NC(=O)Cc5cccc(O)c5)c4)c[nH]c3n2)cc1OC | -1.87 | 1.51 | 3.39 |
| COCCN1CCC(C(=O)NCC(C)(C)c2nc(-c3ccc(Br)c(O)c3)c(-c3ccncc3)[nH]2)CC1 | 7.2 | 8.02 | 7.22 |
| CC[C@H](C)CNC(=O)c1cccc(-c2ccc(CN3CCC(N4CCCC4)CC3)cc2)n1 | 2.3 | 0.54 | 1.28 |
| O=C1Nc2cccc3c2C1(CCCCCN1CCC(c2c[nH]c4ccncc24)CC1)CCC3 (stereo not drawn) | 1 | 2.45 | -0.95 |
| Cc1cc(C2CCN(CCCCNC(=O)c3ccc(-c4ccc(C#N)cc4)cc3)CC2)c(C)cc1OCCO | 10 | 12.3 | 9.78 |
| O=C(Nc1cccc(F)c1)NC1CCN(CCCCCNC(=O)C2CC2c2ccc(Cl)c(Cl)c2)CC1 (stereo not drawn) | 0.44 | -0.11 | -1.31 |
| COc1ccc(NC(=O)c2ccc3cc4ccccc4cc3c2)cc1N1CCN(C)CC1 | 0.49 | -0.55 | 0.74 |

| SMILES | inhibition [1] [%] | inhibition [2] [%] | inhibition [3] [%] |
| --- | --- | --- | --- |
| CCn1c(-c2nonc2N)nc2cnc(Oc3cccc(NC(=O)c4ccc(OCCN5CCCC5)cc4)c3)cc21 | 7.41 | 9.98 | 7.84 |
| Cc1cccc2nc(-c3cccc(-c4ccc(NC(=O)CN5CCOCC5)cc4)c3)[nH]c12 | 4.78 | 4.5 | 2.97 |
| CCOC(=O)c1cc(Cl)ccc1OCCCON1C(=N)N=C(N)NC1(C)C | 1.75 | 3.52 | 3.08 |
| CCCCCCN1CCC(NCc2ccc(CN(C)C)cc2)CC1 | 0.45 | 2.27 | -7.52 |
| Cc1cccc(-c2ccc(CNC3CCN(CC4Cn5c(=O)ccc6ccc(F)c4c65)CC3)cn2)c1 (stereo not drawn) | 6.75 | 7.42 | 1.89 |
| O=C(NCCCCN1CCC(c2ccc3c(c2OCCO)CCCC3)CC1)c1ccc2oc(-c3ccc(C(F)(F)F)cc3)cc2c1 | 1.2 | 2.49 | 2.18 |
| COc1ccc(NC(=O)NC2CCN(c3ccnc4cc(Cl)ccc34)C2)cc1 (stereo not drawn) | 4.89 | 2.85 | 1.86 |
| COc1ccc(CNCc2ccccc2)cc1-c1ccc(S(=O)(=O)NCCN2CCCC2)cc1 | 2.89 | 1.76 | -2.76 |
| CN(c1ccccc1)c1ccnc(NC(=N)Nc2ccc(Cl)cc2)n1 | 5.16 | 5.4 | 5.1 |
| O=C(/C=C/c1ccc(Cl)c(Cl)c1)NC1CCC(CN2CCC(c3nc4ccccc4n3CCCO)CC2)CC1 (stereo not drawn) | 0.86 | 1.32 | 1.75 |
| Cc1cc(Nc2ccncc2)n2nc(C)c(-c3ccccc3Cl)c2n1 | 2.97 | 1.58 | 6.28 |
| COc1ccc(OC)c(NC(=O)c2c(-c3c(F)cccc3Cl)noc2C)c1 | 5.12 | 3.64 | 2.52 |
| COc1ccccc1-c1ccc(C(=O)NCC2CCCN(Cc3cccc(C(F)(F)F)c3)C2)s1 (stereo not drawn) | 6.82 | 8.99 | 7.33 |
| O=C(Nc1cccc(-c2ccc(-c3nc4ccccc4[nH]3)cc2)c1)c1ccncc1 | 8.95 | 4.33 | 2.5 |
| O=C(CCc1c[nH]cn1)Nc1cccc(-c2ccc(-c3nc4cc(F)ccc4[nH]3)s2)c1 | 10.2 | 7.95 | 9.84 |
| C=CCOC(=O)N1CCC(CNCc2cccc(-c3cccc(-c4nc5cccc(C)c5[nH]4)c3)c2)C1 (stereo not drawn) | 3.47 | 1.88 | 7.29 |
| O=C(Nc1ccc(OC2CCN(Cc3ccc(F)cc3)CC2)cc1)c1cccs1 | -0.82 | 0.37 | -2.79 |
| CCOc1cc(C(=O)Nc2ccc3nc(N4CCCCC4)cc(C)c3c2)cc(OCC)c1OCC | 4.92 | 4.24 | 3.07 |
